Laboratory results reported in PubChem BioAssay (NCI).
This is part of a sample that, as a whole, favours compounds with a hit. Of some 83,000 tested, about 20% had one in any assay.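 Interpretation: 100, growth as untreated; towards 0, rising growth inhibition; 0, no net growth; 0 to -100, cell death. Compounds scoring below 10 were considered active.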 Values without a mark were called inactive. Active and inactive are the calls of the source.

tested on: HS 578T breast; assay: NCI-60 one-dose screen, 48 h (100 = growth as untreated, 0 = no growth, -100 = all killed); details: 10 µM unless noted
Description: Growth inhibition of the HS 578T human tumor cell line is measured as a screen for anti-cancer activity. Cells are grown in 96 well plates and exposed to the test compound for 48 hours. Compounds are tested at a single concentration, which is 10^-5 M for most compounds. The reported endpoint is percent growth (GI% or GIPRCNT), where numbers from 0 - 100% represent growth inhibition, and numbers from -100% - 0 represent cell death. For example, a value of 40 represents 60% growth inhibition. A value of 0 means no net growth occurred over the course of the experiment. A value of -40 indicates 40% of cells at the beginning of the experiment died by the end of the experiment. A value of -100 means all cells are dead at the end of the experiment.
NCI-60 Human Tumor Cell Lines Screen was performed using the standard one-dose NCI protocol, which is described in more detail at https://dtp.cancer.gov/discovery_development/nci-60/default.htm.
Compounds with GIPRCNT values below 10 were considered active. Activity score was based on GIPRCNT using the following formula: […]
Score is 0 for GIPRCNT values of 100 or above, 50 for GIPRCNT values of 0, and 100 for GIPRCNT values of -100.

| SMILES | growth |
| --- | --- |
| CCOC(=O)COc1c(C)cc(SSc2cc(C)c(OCC(=O)OCC)c(C)c2)cc1C | 122% |
| C=C(C)[C@@H]1CC[C@]2(C(=O)N3CCN(C)CC3)CC[C@]3(C)[C@H](CC[C@@H]4[C@@]5(C)C/C(=C/c6ccncc6)[C@H](O)C(C)(C)[C@@H]5CC[C@]43C)[C@@H]12 | -19.5% [100 µM] (active) |
| C[n+]1c(-c2ccccc2)c2cc(N)ccc2c2ccccc21 | 27.1% |
| CC(C)(C)c1cc(C(=O)Nc2cc3ccccc3cc2C(=O)NCCN)cc(C(C)(C)C)c1 | -36.6% (active) |
| Cc1cc(C)nc(SCC(=O)Nc2cccc(N=Cc3ccccc3O)c2)n1 | 97.2% |
| O=S(=O)(NCc1ccccc1)c1ncnc2nc[nH]c12 | 116% |
| COc1cc2c(c(OC)c1OC)-c1ccc(NNC(N)=S)c(=O)cc1[C@@H](NC(C)=O)CC2 | 52.1% |
| CC(C)(C)OC(=O)N1C=C/C(=C\Cn2cc(-c3ccccc3)nn2)CC1 | 84.1% |
| C#C[C@]1(O)CC[C@H]2[C@@H]3CC=C4c5nc(Nc6ccc(OC)cc6OC)sc5CC[C@]4(C)[C@H]3CC[C@@]21C | -12.7% (active) |
| C=C(C)[C@@H]1CC[C@]2(c3ncc(C)o3)CC[C@]3(C)[C@H](CC[C@@H]4[C@@](C)(CCC#N)[C@H](C(=C)C)CC[C@]43C)[C@@H]12 | -28% [100 µM] (active) |
| CCOc1cc(NC(=O)c2ccccc2)c(OCC)cc1N | 100% |
| O=C(OCc1ccc2c(Cl)cc(Cl)c(O)c2n1)N1CCN(C(=O)c2cc3cc(F)ccc3[nH]2)CC1 | 12.5% |
| CN(C)CCCNc1nc(-c2cccc(C(Cl)(Cl)Cl)c2)nc(C(Cl)(Cl)Cl)n1 | 91.8% |
| COc1ccccc1S(=O)Nc1ccccc1 (stereo not given) | 82% |
| O=C1Nc2ccccc2/C1=C/C(=O)c1ccc(N2CCOCC2)cc1 | 84% |
| CN(C)Cc1ccc[nH]1 | 113% |
| Oc1cc(Nc2ccnc3cc(Cl)ccc23)c2ncccc2c1 | 62.1% |
| Cc1ccc(-n2nc3n(/c2=N\C(=O)NS(=O)(=O)c2ccc(C)cc2)CCN3C2=NCCN2)cc1 | 99.7% |
| Brc1ccc2c(c1)CN(C1CCCCC1)CO2 | 91.7% |
| C=CCCCCOc1ccccc1-c1cnc(OCCCCC=C)n1C | 66.4% |

| SMILES | growth |
| --- | --- |
| Cc1cc(C)c(O)c(CNCCCCCCNCc2cc(C)cc(C)c2O)c1 | -44.9% (active) |
| CCOC(=O)n1cc(C2=C(c3ccc(OC)c(OC)c3)COC2=O)c2ccccc21 | 36.2% |
| O=C1COCCN1c1ccc(NCc2cn(Cc3ccc(F)cc3)c3ccccc23)cc1 | 72% |
| COc1cc2c(O)n(CCCN3CCOCC3)c3c4cnc5cccc(c(=O)c3c2cc1OC)c54 | 81.2% |
| Cc1cccc([N+](=O)[O-])c1I | 113% |
| C=C(C)[C@@H]1CC[C@]2(C(=O)NCCNCCNCCN)CC[C@]3(C)[C@H](CC[C@@H]4[C@@]5(C)CC[C@H](O)C(C)(C)[C@@H]5CC[C@]43C)[C@@H]12 | -23.3% [100 µM] (active) |
| C=C(CN=[N+]=[N-])[C@@H]1CC[C@]2(C)[C@H](CC[C@@H]3[C@H]4[C@H]5OC(=O)[C@@]4(CCC5(C)C)CC[C@]32C)[C@@]1(C)CCC#N | 88.5% [100 µM] |
| O=C(Nc1ccc(Oc2ccc(F)cc2)c(Cl)c1)c1cnccn1 | 62.4% |
| CCCC(NC(=O)OCc1ccccc1)C(=O)O (stereo not given) | 71.9% |
| C=C(C)[C@@H]1CC[C@]2(C(N)=O)CC[C@]3(C)[C@H](CC[C@@H]4[C@@]5(C)C/C(=C/c6cccnc6)[C@H](O)C(C)(C)[C@@H]5CC[C@]43C)[C@@H]12 | 43.2% [100 µM] |
| C[C@H]1[C@H](C)CC[C@]2(C(=O)O)CC[C@]3(C)C(=CC[C@@H]4[C@@]5(C)C/C(=C/c6ccco6)C(=O)C(C)(C)[C@@H]5CC[C@]43C)[C@H]12 | -13.9% [100 µM] (active) |
| C[C@]12CCc3c(ccc4cc(O)ccc34)[C@@H]1CC[C@H]2O | 29.8% |
| CC1(C(=O)O)CCC(N)(C(=O)O)C1(C)C (stereo not given) | 127% |
| CC(C)C1=NOC(=O)C1=Cc1cn(-c2ccccc2)nc1-c1ccc(Cl)cc1 | 77.4% |
| O=[N+]([O-])c1cc(CCl)ccc1OCCBr | 108% |
| C=C(C)[C@@H]1CC[C@]2(C)[C@H](CC=C3[C@@H]4[C@@H](C)[C@H](C)CC[C@]4(C(N)=O)CC[C@]32C)[C@@]1(C)CCC#N | 5.08% [100 µM] (active) |
| CC1Cc2ccc(OCCN(C)C)cc2C1=O (stereo not given) | 97.3% |
| O=C1COCCN1c1ccc(NCc2cn(Cc3cccc4ccccc34)c3ccccc23)cc1 | 84.3% |
| CCCCCCCCCCCCCCCCCCNC(=S)N/N=C/c1ccc(OC)c(OC)c1 | 100% |
| Cc1cc(NN=C(c2ccc(O)cc2)c2ccc(O)cc2)c([N+](=O)[O-])cc1[N+](=O)[O-] | 71.3% |
